Hits are enriched below; roughly 14% of the tested compounds scored in any of these assays.
FBPA Giardia inh – blocks Giardia fructose-bisphosphate aldolase activity | A8B2U2 | purified Giardia FBPA | Potency, µM (doses to about 59.6 µM), inactives show at the highest dose activity, negative = inhibition, most hits filed as inhibitors | actives 0.71% (n = 290,000); further: potency means the concentration at half of the fitted maximal effect; nearly all actives have a fitted effect of over 55% in size
Target sequence (A8B2U2 whole entry, looked up): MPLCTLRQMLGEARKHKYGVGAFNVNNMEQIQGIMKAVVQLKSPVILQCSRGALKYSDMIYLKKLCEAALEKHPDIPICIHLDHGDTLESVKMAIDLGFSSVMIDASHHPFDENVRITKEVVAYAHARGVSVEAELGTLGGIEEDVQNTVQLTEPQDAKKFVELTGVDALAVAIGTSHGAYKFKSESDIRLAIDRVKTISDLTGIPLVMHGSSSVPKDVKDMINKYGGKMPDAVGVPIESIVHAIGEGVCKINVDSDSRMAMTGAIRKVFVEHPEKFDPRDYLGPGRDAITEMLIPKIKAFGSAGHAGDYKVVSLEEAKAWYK
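Giardia FBPA (40 nM reagent) was preincubated 10 min at RT with compound (up to 57.5 uM final), then substrate plus GAPDH/TPI/NAD/arsenate coupling system with diaphorase/resazurin was added; resorufin fluorescence (525/598 nm) was read after 20 min.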
HCMV antiviral – human cytomegalovirus inhibition. AID 1259415. activity change, negative = inhibition, % at 57.5 µM. actives 4.5% (n = 410,000). HFF cells, HCMV-luciferase reporter, 72 h; hits give low values; in the data active means activity change below about -60%; inconclusive means no clear call, values can overlap the other calls; inactive means above about -39%
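Two compound doses tested in HFFs infected with HCMV-luciferase, MOI 1 PFU/cell, 72 h at 37C. Lysate luminescence read with OneGlo; data normalized against buffer-only and 10uM Salinomycin inhibitor controls.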
Sm TGR block – S. mansoni TGR enzyme inhibition; AID 485364; Potency, µM (titrated, usually from 114 µM), for inactives: top-dose activity change, negative = inhibition, hits mostly inhibitors; Q962Y6; actives 3% (n = 360,000); purified TGR, DTNB reduction, TNB absorbance 405 nm; further: potency means the concentration at half of the fitted maximal effect; nearly all actives have a fitted effect of over 60% in size
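TGR 20 nM + NADPH 100 uM (dispensed conc.), cpd preinc 15 min RT; start with NADPH (500 uM addition) then DTNB (15 mM addition). Kinetic TNB absorbance, 405 nm filter. Four-parameter Hill fit across titration.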
Pf growth 48h – inhibits P. falciparum growth in the first generation, 48 h; P. falciparum luciferase growth in erythrocytes, 48 h; Potency, µM (top dose mostly 28.7 µM), for the others: top-dose activity change, negative = inhibition, usual class: inhibitors; actives 5.9% (n = 310,000); further: potency means the concentration at half of the fitted maximal effect
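Luminescence readout; reporter = integrated firefly luciferase in P. falciparum. RBC culture at 2% hematocrit, 0.1% parasitemia final, 37 C/5% CO2; decreased signal taken as growth inhibition.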
Pf growth 96h – inhibits malaria parasite growth, 96 h | P. falciparum luciferase reporter growth, 96 h | Potency, µM (highest dose often 28.7 µM), for the others: at the highest dose activity change, negative = inhibition, actives largely listed as inhibitors | actives 6.9% (n = 320,000); further: potency means the concentration at half of the fitted maximal effect
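Parasite growth measured via integrated firefly luciferase reporter in P. falciparum. Infected erythrocytes at 2% hematocrit, 0.05% parasitemia final were treated 96 hours at 37 C under 5% CO2, and luminescence was read.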
* hit, by the source's call; u = inconclusive; x = not tested or not shown; [ ] = dose if it differs, or a comment. Unless noted, the call rests on the fitted dose curve; in most records, active means well fitted curve in the direction sought with a large enough effect; inconclusive means small, poorly fitted or top-dose-only effect, or another doubt; inactive means no such curve, though single readings can be large; an effect the other way counts as inactive or inconclusive. On the % scale 0 is the no-effect control and ±100 the full control effect.

SMILES | FBPA Giardia inh | HCMV antiviral | Sm TGR block | Pf growth 48h | Pf growth 96h
CCn1cc(CN2CCC(n3nccc3NC(=O)CCc3ccccc3)CC2)cn1 | x | -33 | -8% | -15% | 33%
CCOc1ccc(-c2cc(C(=O)NCCCN3CCCC3)c3ccccc3n2)cc1 | x | u | 3% | 12µM* | -7%
CC1(C)CC=C(O[Si](C)(c2ccccc2)c2ccccc2)CC1 | 2% | x | x | x | x
O=c1onc2cnc3ccccc3n12 | -1% | x | x | x | x
CCC(=O)Nc1c(C#N)c2nc3ccccc3nc2n1-c1ccc(C)cc1 | x | -27 | x | x | x
Cn1c(CNC(=O)CCNC(=O)c2cccc(Cl)c2)cc(=O)n(C)c1=O | x | -17 | 11% | 5% | u
CCc1cccc(NC(=O)CSC2=Nc3ccccc3N=C(c3ccc(F)cc3)C2)c1 | x | -35 | 0% | x | x
CCC(=O)O[C@@H](OP(=O)(CCCCc1ccccc1)CC(=O)N1C[C@H](C2CCCCC2)C[C@H]1C(=O)O)C(C)C (some centres undefined) | x | x | x | -10% | 5.4µM*
Cc1cc(C)n(C(N)=NC(=O)c2ccccc2)n1 | x | 86 | x | x | x
c1ccc(COc2ccc(-c3sc(Nc4ccccc4)n[n+]3-c3ccccc3)cc2)cc1 | u | x | -15% | u | u
c1ccc(CN2CCCC3(CCCN(Cc4nc(COc5ccccc5)no4)C3)C2)cc1 (centres undefined) | -2% | -9 | 1% | 12µM* | 40%
CCC(=O)N1CCc2cc(S(=O)(=O)NCCC(=O)Nc3cc(C)cc(C)c3)ccc21 | 4% | -21 | 3% | u | 41%
CC1CCN(c2c(NCC3CCC(C(=O)NCCC4=CCCCC4)CC3)c(=O)c2=O)CC1 (centres undefined) | 0% | -28 | 1% | 7.4µM* | u
CCCCn1ccnc1C(=O)c1cc(S(=O)(=O)N2CCOCC2)ccc1C | -10% | -66* | -12% | x | -26%
Cc1ccc(N2C(=O)CS/C2=N\C(=S)Nc2ccccc2)cc1 | 4% | 11 | 2% | -19% | 4.1µM*
Cc1cc(C(=O)CSc2nnc(Nc3ccccc3F)s2)c(C)n1CC1CCCO1 (centres undefined) | -9% | -11 | 0%[11.4 µM] | x | 0%
COc1ccccc1OCc1ccc(C(=O)N(C)c2ccccc2)o1 | 11% | -5 | -6% | -28% | -27%
COC(=O)c1ccc(Nc2nccc3[nH]c(-c4cccc(C(F)(F)F)c4)cc23)cc1 | x | 4 | x | x | x
COCCNC(=S)N/N=C(\C)c1ccccc1OC | -22% | -30 | u | u | u
Cc1cn([C@H]2C[C@H](O)[C@@H](/C=C/C(=O)NCCc3cccs3)O2)c(=O)[nH]c1=O | x | 2 | x | x | x
Cc1ccc(C)c(N2CCN(c3ncnc4c3nc3n4CCCC3)CC2)c1 | x | 48 | -1% | x | x
CC(=O)c1ccc2c3c(ccc([N+](=O)[O-])c13)CC2 | x | -39 | x | x | x
Cc1ccc(C(=O)N/N=C/c2ccoc2)cc1C | -4% | -18 | -7% | 6% | -19%
OC(c1ccccc1)(c1ccccc1)C1CCN(CCCOc2ccc(F)cc2)CC1 | x | -10 | x | x | x
Cc1ccc(OCc2cc(C(=O)NCC(C)(C)N3CCOCC3)no2)cc1C | x | 57 | -10% | u | -15%
SMILES | FBPA Giardia inh | HCMV antiviral | Sm TGR block | Pf growth 48h | Pf growth 96h
Cc1ccc(C)c(NS(=O)(=O)c2ccc3c(c2)Cc2cc(S(=O)(=O)Nc4cc(C)ccc4C)ccc2-3)c1 | 0% | u | -1% | u | 0%
CN(C)CC(C)(C)CNC(=S)Nc1ccc(S(=O)(=O)N2CCOCC2)cc1 | 2% | -76* | 2% | u | u
CCCOc1ccc(C2C(C(=O)c3ccco3)=C(O)C(=O)N2CCN2CCOCC2)cc1OC (centres undefined) | -25% | x | 40µM* | 43% | 22%
COc1cc(C(=O)Nc2cc(-c3ccccc3)[nH]n2)cc(OC)c1OC | 10% | 21 | -9% | 12µM* | 4%
O=S(=O)(Cc1ccccc1Cl)Nc1ccccn1 | 3% | -13 | 25µM* | -9% | x
O=C1c2ccccc2-c2cccnc21 | -9% | -104* | 5% | x | 23%
CCC(=O)Nc1cccc(NC(=O)c2ccccc2Br)c1 | 2% | 58 | 6% | 33% | -7%
CCN(CC(=O)Nc1cc(S(=O)(=O)N2CCCCC2)ccc1Cl)Cc1ccccc1 | x | 4 | 4% | 10µM* | 10µM*
O=C(OC(C(=O)NC1CCCCC1)c1ccccc1F)c1ccco1 (centres undefined) | 3% | -22 | -19% | 15% | -16%
CC1=C(C(=O)OCc2ccccc2)C(c2ccccc2-c2ccccc2)NC(=O)N1CCCCCC(=O)O (centres undefined) | 7% | -15 | -14% | u | 12µM*
CCc1ccccc1NC(=O)CSc1nnc(-c2ccc(OC)cc2)s1 | x | 0 | 1% | x | x
COc1ccc(OC)c(S(=O)(=O)N2CCN(c3c(C)cccc3C)CC2)c1 | -14% | u | u | u | 4.7µM*
Cc1cc(Cn2nc(C(=O)NCc3cccc(C(F)(F)F)c3)cc2-c2ccccc2)on1 | x | 25 | 1% | u | u
CC1CCc2nc(/C(C#N)=C/c3ccncc3)sc2C1 (centres undefined) | -5% | -29 | -12% | u | 0%
COc1ccc(NC(=O)c2cc(-c3cccnc3)nc3c(C)c(C)ccc23)c(OC)c1 | 2% | 22 | 2% | u | 0.83µM*
COC(=O)C(NC(=O)c1ccccc1C)(Nc1ncc(S(=O)(=O)c2ccc([N+](=O)[O-])cc2)s1)C(F)(F)F (centres undefined) | -5% | 16 | 2% | 12µM* | 4.1µM*
CN(C(=O)Cn1cc(C(F)(F)F)cc(Cl)c1=O)C1CCS(=O)(=O)C1 (centres undefined) | x | -11 | 1% | 7% | 28%
CC1CCN(C(=O)COc2ccc(Nc3ccccc3)cc2)CC1 | -6% | -74* | -20% | -1% | -2%
CCC(C)[C@H](NC(=O)[C@@H]1Cc2ccccc2CN1)C(=O)Nc1ccc2c(c1)OCO2 (some centres undefined) | x | 0 | -28% | u | u
O=C1NC(=O)N(c2ccccc2F)C(=O)/C1=C/c1ccc(Oc2ccc([N+](=O)[O-])cn2)cc1 | -12% | 68 | 20µM* | 9% | -5%
CCOC(=O)/C(C#N)=C\c1c(OCC)n(CC)c2ccccc12 | 0% | -69* | -26% | u | 12µM*
O=C(Cc1ccc(F)cc1)NC(Cc1c[nH]c2ccccc12)C(=O)O (centres undefined) | -6% | -62* | 1% | 0% | 4%
COc1cccc(NC(=S)N2CCN(S(C)(=O)=O)CC2)c1 | x | 22 | -1% | 12% | 4.1µM*
COc1ccc(C2C(C(=O)N3CCN(c4ccccn4)CC3)CCC(=O)N2c2ccc(OC)cc2)cc1 (centres undefined) | 1% | 1 | -1% | -5% | 9%
